Laboratory results reported in PubChem BioAssay AID1159580 (chemical genetic matrix, 2015).
The whole screen tested about 5,500 compounds, of which about 2,000 (36%) were called active. Inconclusive results (about 18%) are left out. Rule as the data show it: active = normalized growth mostly below about 0.91 (no sharp cut-off); inconclusive = no clear call, values can overlap the other calls; inactive = mostly above about 0.92. This is one part of the list.

Test: chemical genetic growth profiling, strain panel (AID 1159580);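 also: tested at 20 µM; growth read once vehicle control cultures reached saturation at 30 °C; 1 = growth at the plate median or of vehicle wells; lower values mean less growth of the strain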
Conditions: S. cerevisiae deletion strains, growth OD
[1] = locus YDL101C, strain DUN1, hits give low values
[2] = locus YHR030C, strain SLT2, hits give low values
[3] = locus YAL013W, strain DEP1, hits give low values
[4] = locus YBR229C, strain ROT2, hits give low values
[5] = locus YCL061C, strain MRC1, hits give low values
[6] = locus YDR150W, strain NUM1, hits give low values
[7] = locus YEL061C, strain CIN8, hits give low values
[8] = locus YGR078C, strain PAC10, hits give low values
[9] = locus YHR087W, strain rtc3, hits give low values
[10] = locus YJR043C, strain POL32, hits give low values
[11] = locus YJR075W, strain HOC1, hits give low values
[12] = locus YKL190W, strain CNB1, hits give low values
[13] = locus YLR039C, strain RIC1, hits give low values
[14] = locus YLR058C, strain SHM2 (second series), hits give low values
[15] = locus YLR085C, strain ARP6, hits give low values
[16] = locus YLR262C, strain YPT6, hits give low values
[17] = locus YML094W, strain GIM5, hits give low values
[18] = locus YMR219W, strain ESC1, hits give low values
[19] = locus YMR263W, strain SAP30, hits give low values
[20] = locus YNL153C, strain GIM3, hits give low values
[21] = locus YNL298W, strain CLA4 (second series), hits give low values
[22] = locus YNL322C, strain KRE1, hits give low values
[23] = locus YNR030W, strain Alg12, hits give low values
[24] = locus YPL055C, strain LGE1, hits give low values
[25] = locus YPL241C, strain CIN2, hits give low values
[26] = locus YPR135W, strain CTF4, hits give low values

Measured: normalized growth

CC(C)(C)c1cc(C(=O)NNc2cccc(Cl)c2)n(Cc2ccccc2)n1
inactive: locus YAR019C, strain CDC15, hits give low values 0.98 | locus YBL105C, strain PKC1, hits give low values 0.978 | locus YBR135W, strain CKS1, hits give low values 0.983 | locus YBR136W, strain MEC1, hits give low values 0.973 | locus YBR160W, strain CDC28, hits give low values 0.975 | locus YDL017W, strain CDC7, hits give low values 0.987 | locus YDL028C, strain MPS1, hits give low values 0.975 | [1] 0.955 | locus YDL108W, strain KIN28, hits give low values 0.978 | locus YDL132W, strain cdc53, hits give low values 0.969 | locus YDL214C, strain PRR2, hits give low values 0.917 | locus YDR052C, strain DBF4, hits give low values 0.976 | locus YDR054C, strain cdc34, hits give low values 0.979 | locus YDR226W, strain ADK1, hits give low values 0.985 | locus YDR477W, strain SNF1, hits give low values 0.923 | locus YER123W, strain YCK3, hits give low values 0.832 | locus YER133W, strain GLC7, hits give low values 0.926 | locus YFL009W, strain cdc4, hits give low values 0.992 | locus YFL029C, strain CAK1, hits give low values 0.939 | locus YFR003C, strain YPI1, hits give low values 0.99 | locus YFR019W, strain FAB1, hits give low values 0.911 | locus YFR028C, strain CDC14, hits give low values 0.974 | locus YGR040W, strain KSS1, hits give low values 0.906 | locus YGR052W, strain FMP48, hits give low values 0.922 | locus YGR092W, strain DBF2, hits give low values 0.822 | [2] 0.862 | locus YHR079C, strain IRE1, hits give low values 0.927 | locus YHR082C, strain KSP1, hits give low values 0.962 | locus YHR205W, strain SCH9, hits give low values 0.894 | locus YIL147C, strain SLN1, hits give low values 0.981 | locus YJL095W, strain BCK1, hits give low values 0.825 | locus YJL128C, strain PBS2, hits give low values 0.956 | locus YJL157C, strain FAR1, hits give low values 0.892 | locus YJR016C, strain ILV3, hits give low values 0.985 | locus YJR066W, strain TOR1 (second series), hits give low values 0.884 | locus YJR066W, strain TOR1, hits give low values 0.935 | locus YKL048C, strain ELM1, hits give low values 0.889 | locus YKL067W, strain YNK1, hits give low values 0.935 | locus YKL101W, strain HSL1, hits give low values 0.917 | locus YKL193C, strain SDS22, hits give low values 0.96 | locus YKL203C, strain TOR2, hits give low values 1.01 | locus YLR133W, strain CKI1, hits give low values 0.882 | locus YLR403W, strain SFP1, hits give low values 0.913 | locus YML070W, strain DAK1, hits give low values 0.887 | locus YMR001C, strain CDC5, hits give low values 0.975 | locus YMR205C, strain PFK2 (second series), hits give low values 0.923 | locus YMR277W, strain FCP1, hits give low values 0.988 | locus YNL006W, strain LST8, hits give low values 0.986 | locus YNL020C, strain ARK1, hits give low values 0.887 | locus YNL161W, strain CBK1, hits give low values 0.978 | locus YNL183C, strain NPR1, hits give low values 0.965 | locus YNL207W, strain RIO2, hits give low values 0.974 | locus YNL222W, strain SSU72, hits give low values 0.982 | locus YNL307C, strain MCK1 (second series), hits give low values 0.816 | locus YOL078W, strain AVO1, hits give low values 0.96 | locus YOL136C, strain PFK27, hits give low values 0.86 | locus YOR061W, strain CKA2, hits give low values 0.847 | locus YOR119C, strain RIO1, hits give low values 0.978 | locus YOR231W, strain MKK1, hits give low values 0.869 | locus YOR329C, strain SCD5, hits give low values 0.978 | locus YPL031C, strain PHO85, hits give low values 0.94 | locus YPL153C, strain RAD53, hits give low values 0.925 | locus YPL204W, strain HRR25, hits give low values 0.889 | locus YPL209C, strain IPL1, hits give low values 0.972 | locus YPL256C, strain CLN2, hits give low values 0.863 | locus YPR025C, strain CCL1, hits give low values 0.981 | locus YPR106W, strain ISR1, hits give low values 0.969 | locus YPR111W, strain DBF20, hits give low values 0.978 | strain NNK1, hits give low values 0.961 | strain TSCII, hits give low values 0.966
active: locus YLR113W, strain HOG1, hits give low values 0.787

Cc1cccc(Cn2nc(C(C)(C)C)cc2C(=O)O)c1
inactive: [3] 0.96 | [4] 0.96 | [5] 1 | [1] 0.978 | [6] 0.98 | [7] 0.998 | [8] 0.97 | [2] 1.03 | [9] 0.949 | locus YJL187C, strain SWE1, hits give low values 0.973 | [10] 0.971 | [11] 0.963 | [12] 0.982 | [13] 0.882 | [14] 0.969 | [15] 1.02 | [16] 0.905 | [17] 1 | [18] 0.946 | [19] 0.998 | [20] 0.985 | [21] 0.997 | [22] 0.946 | [23] 1 | [24] 0.978 | [25] 1.01 | [26] 0.986

CC(C)(C)c1cc(C(=O)NNC(=O)c2cc(C(F)(F)F)cc(C(F)(F)F)c2)n(Cc2ccc(F)cc2)n1
inactive: [3] 0.979 | [4] 1.03 | [5] 1.04 | [1] 0.964 | [6] 1.01 | [7] 0.979 | [8] 1.01 | [2] 1 | [9] 0.994 | [10] 0.997 | [11] 1.08 | [13] 1.02 | [14] 1.04 | [15] 0.999 | [16] 1.02 | [17] 0.987 | [18] 1 | [19] 1.02 | [20] 1 | [21] 0.984 | [22] 0.99 | [23] 0.997 | [24] 0.976 | [25] 1.01 | [26] 0.927

CCN1CCCC1CNC(=O)c1cc(S(N)(=O)=O)ccc1OC (centres undefined)
inactive: [3] 0.972 | locus YAL040C, strain CLN3, hits give low values 0.955 | locus YCL061C, strain MRC1 (second series), hits give low values 0.984 | locus YDR363W, strain ESC2, hits give low values 0.962 | locus YER002W, strain NOP16, hits give low values 0.969 | [11] 0.973 | [19] 0.98 | locus YMR307W, strain GAS1, hits give low values 1.02 | [20] 1.02 | locus YNL175C, strain NOP13, hits give low values 0.978 | locus YNL197C, strain WHI3, hits give low values 0.977 | locus YNL224C, strain SQS1, hits give low values 0.992 | [22] 0.974 | locus YOR083W, strain WHI5 (second series), hits give low values 0.963 | [24] 0.993

CC(=O)Nc1ccc(S(=O)(=O)Nc2c(C)n(C)n(-c3ccccc3)c2=O)cc1
inactive: [3] 0.999 | [4] 0.947 | [5] 1.02 | [1] 1.04 | [6] 1.04 | [7] 0.995 | [8] 1.02 | [2] 1.11 | [9] 0.974 | [10] 1.02 | [11] 0.996 | [12] 1.01 | [13] 1.02 | [14] 0.995 | [15] 0.999 | [16] 1 | [17] 1.01 | [18] 1.01 | [19] 1.01 | [20] 1.06 | [21] 1 | [22] 1.01 | [23] 1 | [24] 0.974 | [25] 0.987 | [26] 1.07
